Compounds without any hit were thinned out: in the full panel of roughly 83,000, 20% have a hit.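 Treatment: one concentration, 48 hours, 96-well format. Scoring: percent growth, with anything below 10 considered active.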 Values without a mark were called inactive. Active and inactive are the calls of the source.
tested on: OVCAR-3 ovarian; experiment: NCI-60 one-dose screen, 48 h (100 = growth as untreated, 0 = no growth, -100 = all killed); conditions: 10 µM unless noted
Experimental: Growth inhibition of the OVCAR-3 human tumor cell line is measured as a screen for anti-cancer activity. Cells are grown in 96 well plates and exposed to the test compound for 48 hours. Compounds are tested at a single concentration, which is 10^-5 M for most compounds. The reported endpoint is percent growth (GI% or GIPRCNT), where numbers from 0 - 100% represent growth inhibition, and numbers from -100% - 0 represent cell death. For example, a value of 40 represents 60% growth inhibition. A value of 0 means no net growth occurred over the course of the experiment. A value of -40 indicates 40% of cells at the beginning of the experiment died by the end of the experiment. A value of -100 means all cells are dead at the end of the experiment.
NCI-60 Human Tumor Cell Lines Screen was performed using the standard one-dose NCI protocol, which is described in more detail at https://dtp.cancer.gov/discovery_development/nci-60/default.htm.
Compounds with GIPRCNT values below 10 were considered active. Activity score was based on GIPRCNT using the following formula: […]
Score is 0 for GIPRCNT values of 100 or above, 50 for GIPRCNT values of 0, and 100 for GIPRCNT values of -100.

For `COc1ccc(Cn2cc3c(c2-c2cc(OC)c(OC)c(OC)c2)CCCc2cnoc2-3)cc1`, the growth was 4.45% (active).
For `Oc1ccc(-c2nnc(SCc3ccc(O)c4ncccc34)n2-c2ccccc2)cc1`, the growth was 3.67% (active).
With `Cc1cc(F)cc(NS(=O)(=O)c2ccc(-c3cnc(C4CC4)o3)cc2)c1` the growth was -10.1% (active).
In the case of `COc1ccccc1N1CCN(C2=NN=C(c3cccc(Cl)c3)c3ccccc3C2)CC1`, the growth is reported as -31.2% (active).
For `CC(=O)Nc1ccc(NC(=O)Nc2cccc(-c3nc(-c4ccc(NC(=O)c5cccnc5)cc4Cl)no3)c2)cc1C(F)(F)F`, the growth was -63.7% (active).
With `O=[N+]([O-])c1ccc(-c2nnc(SCc3ccc(O)c4ncccc34)o2)cc1` the growth was 8.31% (active).

Compared with `COc1cc(/C=N/n2cnc3oc(-c4ccccc4)cc3c2=N)cc(CN2CCCCC2)c1O`, `COc1cc(/C=N/n2cnc3oc(-c4ccccc4)cc3c2=N)cc(CN2CCCC2)c1O` is lower in growth: 114% for the first, 104% for the second.

Compared with `CCNC(=NCCCN(C)C)N/C(N)=N/c1nc2ccccc2s1`, `N/C(=N\c1nc2c(Cl)cccc2s1)C(Cl)(Cl)Cl` is lower in growth: 104% for the first, 57.9% for the second.

Going from `C#C[C@]1(O)CC[C@H]2[C@@H]3CC=C4c5sc(-c6cccc(F)c6)nc5CC[C@]4(C)[C@H]3CC[C@@]21C` to `CCC(=O)Nc1cc(Nc2cc(NC3CC3)n3ncc(C#N)c3n2)ccc1C`, the growth falls from 102% to 26.2%.

Going from `NC(=O)c1c(NC(=O)c2cccc(OC(F)(F)F)c2)sc2c1CCC(=O)C2` to `CCOC(=O)c1c(NC(=O)c2ccc(F)cc2F)sc2c1CCC(=O)C2`, the growth rises from 67.2% to 113%.

First: CCC(C)[C@H]1OC(=O)[C@H](C(C)C)N(C)C(=O)[C@@H](C(C)C)OC(=O)[C@H](C(C)C)N(C)C(=O)[C@@H](C(C)CC)OC(=O)[C@H](C(C)C)N(C)C1=O (stereo not given in full)
Second: COc1c([C@@H](CC(C)C)OC(C)=O)ccc2c1C(=O)OCc1cc(C)cc(O)c1O2
The growth of the first is lower: 18.3% for the first, 43% for the second.

Compared with `O=c1[nH]c(CNc2ccc(NCc3c(-c4ccccc4)no[n+]3[O-])cc2)nc2c1cnn2-c1ccccc1`, `O=C(/C=C/c1cn(-c2ccccc2)nc1-c1ccc(Cl)cc1)c1cc2ccccc2oc1=O` is lower in growth: 94.4% for the first, 82.8% for the second.

Compared with `C/C(=C(/C)C1CC1CCN(C(=O)c1ccc([N+](=O)[O-])cc1)S(=O)(=O)c1ccc(C)cc1)C1CCCCC1` (stereo not given), `O=S(=O)(Nc1ccc(C2CC2)cc1)c1ccc(-c2cnc(C3CC3)o2)cc1` is lower in growth: 96.2% for the first, 53.2% for the second.

Compared with `N/C(=N\c1nc2ccc([N+](=O)[O-])cc2s1)C(Cl)(Cl)Cl`, `CCCC(=O)NC(c1cccnc1)c1cc(Cl)c2cccnc2c1O` (stereo not given) is lower in growth: 47.4% for the first, 19.7% for the second.

First: CCOP(=O)(OCC)OC[C@]12CCC(C)(C)C[C@H]1C1=CC[C@@H]3[C@@]4(C)C/C(=C\c5cccnc5)[C@H](OP(=O)(OCC)OCC)C(C)(C)[C@@H]4CC[C@@]3(C)[C@]1(C)CC2
Second: Cc1cc(O)c(=O)cc2c1C[C@H]1CC(C)(C)/C=C/C[C@]3(C)Oc4cc(=O)c(O)cc(C)c4C[C@H]3C[C@H](O)[C@@]1(C)O2
The growth of the first is higher: 28.5% for the first, 14.5% for the second.

Compared with `O=C1[C@@H]2Cc3c([nH]c4ccccc34)[C@H](c3c(Cl)cccc3Cl)N2C(=O)CN1C1CCN(Cc2ccccc2)CC1`, `O=C(CCCCCCN1CC(=O)N2[C@@H](c3ccc(Cl)c(F)c3)c3[nH]c4ccccc4c3C[C@H]2C1=O)NO` is higher in growth: 81.4% for the first, 83.6% for the second.

Compared with `Cn1c(SC(C(=O)Nc2ccc(F)cc2)c2ccccc2)nc2ccccc2c1=O` (stereo not given), `O=C(CSc1nnc(-c2cccs2)n1-c1ccccc1)Nc1ccc(F)cc1` is lower in growth: 114% for the first, 111% for the second.

First: CCNC(=O)Oc1ccc(/C(=C(/C)c2ccc(Cl)cc2)c2ccc(OCCN(C)C)cc2)cc1
Second: CC(=O)c1ccc(NC(=O)COc2ccc(C3SCC(=O)N3c3ccc(Br)cc3)cc2)cc1 (stereo not given)
The growth of the first is lower: 77.8% for the first, 121% for the second.

Compared with `COc1ccc(S(=O)(=O)NCCCNc2nccc(-n3cnc4ccccc43)n2)cc1`, `COc1ccc(-c2cc(-c3ccc(Cl)cc3)nc3nc(N)nn23)cc1` is higher in growth: 105% for the first, 110% for the second.

Going from `COc1cc(-c2noc(C[C@@H](NC(=O)OCc3ccccc3)C(C)C)n2)cc(OC)c1OC` to `COc1ccc(Oc2ccc(C3CC(c4cc(OC)c(OC)c(OC)c4)=NN3C(C)=O)cc2)cc1` (stereo not given), the growth falls from 110% to 25.1%.

Compared with `O=c1oc2ccc(-c3ccc(F)cc3F)cc2c(=O)n1-c1cccc(C(F)(F)F)c1`, `CCOC(=O)c1c(NC(=O)c2cccc(C(F)(F)F)c2)sc2c(CN3CCN(C)CC3)c(O)ccc12` is higher in growth: 10.9% for the first, 65.6% for the second.

First: COc1cc(/C=C/C(=O)c2ccc(NC(=O)CSc3nnc(-c4ccc5nc(-c6ccccc6)[nH]c5c4)o3)cc2)cc(OC)c1OC
Second: Oc1ccc(CSc2nnc(-c3ccc(Oc4ccccc4)cc3)n2-c2ccccc2)c2cccnc12
The growth of the first is higher: 72.1% for the first, 19.3% for the second.

Compared with `Cc1nn(-c2ccc(Cl)cc2)c(C)c1N=Nc1ccc2oc(=O)ccc2c1`, `CCCCCCCCNC(=O)c1ccc(Cn2c(CCCC)nc3c(N)nc4ccccc4c32)cc1` is lower in growth: 104% for the first, 69.5% for the second.

Source: PubChem BioAssay (NCI)
